Measured values published in PubChem BioAssay (EPA / NIEHS).
“And” between values parts separate entries of the source, which are not always exact repeats. Equal values may be shown once. Results filed as inconclusive are left out. More than one record can exist for a structure, and the calls need not agree. The source made the active and inactive calls. How the source made its calls, unless noted: active means hit-call score of the fitted dose curve at least 0.9, where 1 is the maximum; inactive means score below 0.9.

What was measured:
[1] = CCTE_Mundy_HCI_hN2_NOG_NeuriteCount: CCTE's Neurite Outgrowth Assay in human hN2 cells for Neurite Count, Mundy Lab (AID 2284219; active means hit-call score of the fitted dose curve at least 0.9, where 1 is the maximum)
Procedure, shortened: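 In this morphology assay, hNP1-derived neurons received test chemical 2 h post-plating and were fixed two days later in warm paraformaldehyde/sucrose containing Hoechst 33342. Neurites, labelled by rabbit anti-βIII-tubulin (1:800) and Alexa Fluor-488 (1:500), were counted automatically.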

[2] = TAMU_PeakParms_SingleDonor1434_QT: Texas A&M University (TAMU) 1.5-hr Human Induced Pluripotent Stem Cell (iPSC)-derived Cardiomyocytes Calcium (Ca+2) Flux Assay for Cardiotoxicity: QT (decay-rise ratio) (AID 2284235; active means hit-call score of the fitted dose curve at least 0.9, where 1 is the maximum)
Procedure, shortened: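 Decay/rise ratio of calcium-flux fluorescence scored after 90 min exposure (37C) of donor 1434 iPSC cardiomyocytes to 0.2–100 uM (0.5% DMSO). Beat-cessation and severe-notch points removed; POD is EC05, a 5% rise over DMSO.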

[3] = CCTE_Mundy_HCI_hN2_NOG_NeuronCount: CCTE's Neurite Outgrowth Assay in human hN2 cells for Neuron Count, Mundy Lab (AID 2284221; active means hit-call score of the fitted dose curve at least 0.9, where 1 is the maximum)
Procedure, shortened: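 Read-out is the number of betaIII-tubulin-positive neurons imaged by automated high-content analysis, with DMSO as negative control.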

[4] = BSK_BT_PBMCCytotoxicity: PBMC Cytotoxicity Assessment in the BioMAP Diversity Plus: BT Assay (AID 2284225); conditions: primary human B cells with PBMC;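 further: PBMC viability measured by Alamar Blue dye reduction fluorescence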
Procedure, shortened: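 Viability by Alamar Blue reduction (6 h, ex/em 546/580 nm) after 90 h culture of SEB/TSST-1-activated PBMC (20 ng/mL each) given compound 1 h before activation. DMSO served as baseline for curve fitting.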

[5] = read-out: Secreted IgG (sIgG), gene 3500; test: BSK_BT_sIgG: BioMAP Diversity Plus: BT Assay for Secreted IgG (sIgG) Biomarker Activity (AID 2284226); conditions: primary human B cells with PBMC
Procedure, shortened: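 ELISA quantitation of secreted IgG from human B cells co-cultured with PBMC, sampled 24 h post-dosing. Values fitted relative to DMSO vehicle as baseline, positive fitting direction.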

[6] = BSK_BT_Bcell_Proliferation: Viability Assessment in the BioMAP Diversity Plus: BT Assay for B cell Proliferation (AID 2284227); conditions: primary human B cells with PBMC
Procedure, shortened: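 Human B cell/PBMC co-culture; test chemical added; 72 h; TCA fix (10%), 0.1% SRB stain, A560 for total protein as a proliferation read-out; positive-direction fit vs DMSO baseline.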

[7] = read-out: Interleukin 6 (IL6), IL6 (gene 3569); test: BSK_BT_xIL6: BioMAP Diversity Plus: BT Assay for Interleukin 6 (IL6) Biomarker Activity (AID 2284228); conditions: primary human B cells with PBMC
Procedure, shortened: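 Secreted IL-6 in the primary human B cell plus PBMC system, measured by Luminex at 24 h post-chemical, DMSO as baseline. Alamar Blue viability: 75,000 cells/well, chemical 1 h before SEB/TSST-1 (20 ng/mL each), 90 h, then 6 h dye.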

[8] = read-out: Interleukin 17A (IL17A), IL17A (gene 3605); test: BSK_BT_xIL17A: BioMAP Diversity Plus: BT Assay for Interleukin 17A (IL17A) Biomarker Activity (AID 2284229); conditions: primary human B cells with PBMC
Procedure, shortened: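 Luminex xMAP quantification of secreted IL-17A after 24 h chemical exposure of a primary human B cell/PBMC co-culture. Signal increases fitted relative to DMSO negative control.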

[9] = read-out: Tumor necrosis factor (Homo sapiens) (UniProt P01375); test: BSK_BT_xTNFa: BioMAP Diversity Plus: BT Assay for Tumor necrosis factor alpha (TNF-alpha) Biomarker Activity (AID 2284230); conditions: primary human B cells with PBMC
Procedure, shortened: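 Read-out: Luminex xMAP quantitation of secreted TNF-alpha from a B cell/PBMC co-culture 24 h after compound addition. Signal analysed relative to DMSO vehicle, positive fitting direction.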

[10] = read-out: Vascular cell adhesion molecule 1 (VCAM1), VCAM1 (gene 7412); test: BSK_MyoF_VCAM1: BioMAP Diversity Plus: MyoF Assay for Vascular cell adhesion molecule 1 (VCAM1) Biomarker Activity (AID 2284231); conditions: primary human lung fibroblasts
Procedure, shortened: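 ELISA readout of VCAM-1 on human lung fibroblast cultures 24 hours after dosing, analyzed for signal gain relative to DMSO. Overt cytotoxicity was checked by sulforhodamine B total-protein staining in parallel cultures.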

[11] = TAMU_HCS_1.5hr_SingleDonor1434_Cytotoxicity: Cytotoxicity Assessment using High-content Screening (HCS) Fluorescent Imaging for the Texas A&M University (TAMU) 1.5-hr Human Induced Pluripotent Stem Cell (iPSC)-derived Cardiotoxicity Assay (AID 2284234; active means hit-call score of the fitted dose curve at least 0.9, where 1 is the maximum)
Procedure, shortened: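 Nuclear counts from Hoechst 33342 imaging define cytotoxicity here, with EC10 (10% cell-count loss relative to DMSO) as point of departure. iPSC cardiomyocytes received 0.2-100 uM test chemical in 0.5% DMSO for 1.5 h at 37 C.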

Sequence of Tumor necrosis factor (Homo sapiens) (P01375 whole entry, looked up): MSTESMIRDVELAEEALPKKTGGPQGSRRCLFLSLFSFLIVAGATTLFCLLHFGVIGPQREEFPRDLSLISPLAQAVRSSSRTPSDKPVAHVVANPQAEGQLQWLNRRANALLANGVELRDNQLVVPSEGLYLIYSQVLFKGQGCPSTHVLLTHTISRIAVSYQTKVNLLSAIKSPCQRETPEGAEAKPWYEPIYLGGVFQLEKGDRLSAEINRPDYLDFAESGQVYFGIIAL

NC(=O)NO
outcome [1]: inactive | outcome [2]: inactive

Cn1c(=O)c2c(ncn2C)n(C)c1=O
outcome [1]: inactive | outcome [3]: inactive

O=C1CCC(N2C(=O)c3ccccc3C2=O)C(=O)N1 (stereo not given)
outcome [3]: inactive

Cn1cnc([N+](=O)[O-])c1Sc1ncnc2nc[nH]c12
AC50 [4]: 8.01 µM (active) | outcome [4]: inactive | AC50 [5]: 206 nM (active) and 716 nM (active) | AC50 [6]: 10.5 µM (active) and 5.28 µM (active) | AC50 [7]: 8.87 µM (active) and 12.6 µM (active) | AC50 [8]: 12.6 µM (active) and 10.3 µM (active) | AC50 [9]: 12.6 µM (active) | outcome [10]: inactive

CCCCCCc1ccc(O)cc1O
AC50 [11]: 50 µM (active) | outcome [2]: inactive
